Measurements taken from the supplement of paper PMC11732987, “Enantioselective OTUD7B fragment discovery through chemoproteomics screening and high-throughput optimisation” (Communications Chemistry, 2025).
Unmarked numbers belong to inactive results.

These compounds were tested against USP14 (UniProt P54578) (assay: log2 ratio of Biotin-Ahx-Ub-VS probe labelling (fragment/DMSO); higher = less target engagement (more negative = stronger competition), active = hit call of the paper (q ≤ 0.05, log2 ratio ≤ -1)). Details: compound concentration: 200 uM; treatment time: 3 h.
Protocol: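 Competitive ABPP in HEK293T cell lysate. Lysates were treated with each chloroacetamide fragment at 200 µM for 3 h, then with Biotin-Ahx-Ub-VS (0.5 µM, 1 h), NeutrAvidin-enriched and analysed by diaPASEF LC-MS/MS. Protein LFQ was median-normalised; average log2 ratio is fragment/DMSO from an unpaired t-test (n=3 treated, n=44 DMSO). Hits: q ≤ 0.05, log2 ratio ≤ -1, unique peptides ≥ 2.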

Sequence of USP14 (P54578 whole entry, the tested form may be a part): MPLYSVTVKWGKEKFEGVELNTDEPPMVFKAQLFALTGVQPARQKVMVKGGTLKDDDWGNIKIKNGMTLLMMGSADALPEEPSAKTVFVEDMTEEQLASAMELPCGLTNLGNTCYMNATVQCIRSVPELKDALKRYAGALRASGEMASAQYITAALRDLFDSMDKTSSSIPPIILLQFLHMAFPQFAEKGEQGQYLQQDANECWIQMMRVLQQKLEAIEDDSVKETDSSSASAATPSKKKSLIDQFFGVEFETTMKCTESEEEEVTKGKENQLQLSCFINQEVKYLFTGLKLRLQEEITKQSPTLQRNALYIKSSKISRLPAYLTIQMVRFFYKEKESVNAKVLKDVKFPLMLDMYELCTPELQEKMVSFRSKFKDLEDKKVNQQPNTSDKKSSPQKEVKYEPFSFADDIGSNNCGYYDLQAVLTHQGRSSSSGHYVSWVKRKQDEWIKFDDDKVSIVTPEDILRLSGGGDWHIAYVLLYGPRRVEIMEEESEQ

Row | Compound | log2 ratio of Biotin-Ahx-Ub-VS probe labelling
1 | Cc1noc(C)c1CNC(=O)CCl | -0.561
2 | O=C(CCl)Nc1cccc2ncccc12 | 0.338
3 | Cl.O=C(CCl)NC1(c2ncccn2)CCC1 | 0.108
4 | O=C(CCl)N1CCN(C(=O)Nc2ccccc2)CC1 | 0.127
5 | C[C@H]1CN(C(=O)CCl)CCN1C(=O)c1cnn(C)c1.Cl | -0.0358
6 | O=C(CCl)Nc1cc(Cl)ccc1C(=O)O | 0.0912
7 | CC(NC(=O)CCl)c1cc2n(n1)CCCC2.Cl (configuration not stated) | -0.363
